Screening results from PubChem.
Cycloheximide cs: affects cycloheximide protein synthesis inhibition readout, counter-screen; cell reporter, cycloheximide protein synthesis inhibition counterscreen; max response, %; 300,000 compounds, 12% hits; in the data active means max response mostly above about 13%, no sharp cut-off; inactive means mostly below about 14%; further: read at 38.3 µM for the half of the compounds with a filed dose; 0% is about no effect
Pf growth 96h: P. falciparum growth inhibition at 96 hours | P. falciparum luciferase reporter growth, 96 h | Potency, µM (series often up to 28.7 µM), for inactives: at the highest dose activity change, negative = inhibition, usual class: inhibitors | 320,000 compounds, 6.9% hits | AID 504834; further: potency means the concentration at half of the fitted maximal effect; on the % scale 0 is the no-effect control and ±100 the full control effect
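Cell-based qHTS: luciferase-tagged P. falciparum in erythrocytes (2% hematocrit, 0.05% parasitemia final) incubated with compounds for 96 hours, 37 C, 5% CO2; luciferase detection reagent then added and luminescence measured.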
Shiga inhibitor: Shiga toxin inhibition; Vero cells, Shiga toxin protein synthesis inhibition reporter; inhibition, % at 38.7 µM; 290,000 compounds, 9.2% hits; AID 2315; in the data active means inhibition mostly above about 28%, no sharp cut-off; inactive means mostly below about 43%; further: 0% is about no effect
Pf growth 48h: inhibits P. falciparum growth in the first generation, 48 h | P. falciparum luciferase growth in erythrocytes, 48 h | Potency, µM (doses to about 28.7 µM), for inactives: at the highest dose activity change, negative = inhibition, actives largely listed as inhibitors | 310,000 compounds, 5.9% hits | AID 504832; further: potency means the concentration at half of the fitted maximal effect; on the % scale 0 is the no-effect control and ±100 the full control effect
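In quantitative HTS format, infected erythrocytes bearing luciferase-reporter parasites were treated for a single generation at 37 C. Luminescence after adding detection reagent served as the growth measure.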
AMA1 RON2 block: inhibitors of Plasmodium falciparum AMA1-RON2 interaction | AlphaScreen AMA1-biotinylated RON2 peptide binding | Potency, µM (series often up to 58.2 µM), without a hit: at the highest dose activity change, negative = inhibition, most hits filed as inhibitors | 360,000 compounds, 0.2% hits | AID 720542;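 further: potency means the concentration at half of the fitted maximal effect; 0% = vehicle wells and -100% = peptide control; nearly all actives have a fitted effect of over 45% in size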
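AMA1 (3D7) with his tag at 25 nM final met compounds first, then biotinylated RON2 peptide at 25 nM; detection used donor plus acceptor beads, 10 µg/mL apiece, read by AlphaScreen after 30 min at room temperature.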
SARS PLP yeast: blocks SARS-CoV papain-like protease in a yeast assay. 330,000 compounds, 0.19% hits. S. cerevisiae expressing SARS-CoV PLpro, growth rescue. Potency, µM (titrated, usually from 32.9 µM), without a hit: at the highest dose activity, positive = growth rescue, most hits filed as activators. AID 485353; calls by dose curve; further: potency means the concentration at half of the fitted maximal effect; 0% is about no effect; nearly all actives have a fitted effect of over 55% in size
Numbers without * were called inactive; i = inactive; ? = inconclusive; · = no result shown; [ ] = another dose, or the depositor's remark. Compounds with a hit are over-represented: about 19% of the library has one in this group of screens. Unless noted, the call rests on the fitted dose curve; in most records, active means well fitted curve in the direction sought with a large enough effect; inconclusive means small, poorly fitted or top-dose-only effect, or another doubt; inactive means no such curve, though single readings can be large; an effect the other way counts as inactive or inconclusive.

SMILES	Cycloheximide cs	Pf growth 96h	Shiga inhibitor	Pf growth 48h	AMA1 RON2 block	SARS PLP yeast
COc1ccc(C(C(=O)NCc2ccccc2)N(C(=O)c2snc(C(N)=O)c2N)c2ccccc2OC)cc1 (stereo not drawn)	-6	-15%	-6	5.2µM*	?	3%
Cc1c(Br)c([N+](=O)[O-])nn1CC(=O)NCCc1c[nH]c2ccccc12	2	9%	-9	-24%	-12%	0%
CO/N=C(/C(=O)N[C@@H]1C(=O)N2C(C(=O)O)=CCS[C@H]12)c1csc(N)n1	·	-13%	·	-21%	·	·
CCOc1ccc(C(=O)N/N=C/c2cccc3cccnc23)cc1	35*	77%	70	?	?	2%
O=C(Nc1ncc2c(n1)-c1ccccc1CC2)c1ccc(F)cc1	-3	2%	-7	2%	1%	-12%
COc1ccc(-c2ccc(OC)c([C@H]3[C@@H]4C=CCC[C@@]4(C)C(=O)N3Cc3ccccc3)c2)cc1OC	8	12µM*	7	8.3µM*	?	-4%
COc1ccc(NC(=O)Cc2cccc(F)c2)cc1S(=O)(=O)Nc1ccccc1Cl	1	?	-2	?	1%	1%
CC(C)C(=O)N1CCN(c2ccccc2NC(=O)Cc2ccc(Cl)cc2)CC1	-4	-3%[5.75 µM]	-15	13µM*	2%	-1%
Cc1ccc(N=Cc2sc(O)c3ccccc23)cc1	33*	-63%	80*	-87%	23%	-3%
CSc1cccc(NC(=S)N(CCC(C)C)C(C)c2ccncc2)c1 (stereo not drawn)	-6	?	3	?	2%	-1%
Cc1cc(C)c(NC(=S)NC(NC(=O)c2ccccc2)C(Cl)(Cl)Cl)c(C)c1 (stereo not drawn)	-2	-8%	-1	3.3µM*	6%	3%
Cc1ccc(S(=O)(=O)N2C[C@H]3C(=O)C[C@@H](c4ccc(Cl)cc4)N(S(=O)(=O)c4ccccc4C)[C@H]3C[C@H]2c2ccc(Cl)cc2)cc1	·	·	·	·	2%	·
CCOCCOC(=O)c1cccc(NC(=O)OCC)c1	14	9%	26	·	16%	-3%
COc1cccc(N2CCN(C(=O)c3cc4c(s3)CCCCC4)CC2)c1	·	62%	·	48%	-22%	1%
CCN(c1ccccc1)S(=O)(=O)c1ccc(OC)c(NC(=O)Cc2ccc(OC)c(OC)c2)c1	·	?	·	?	-10%	1%
[Hg+][c]1ccccc1	·	3.4µM*	·	4.8µM*	·	·
Cc1c(CCO)c(=O)[nH]n1C(=O)c1ccc(F)cc1	24*	1%	65*	-7%	-1%	-9%
Cc1ccc(CN2CC(C(=O)N3CCN(S(=O)(=O)c4cccc(F)c4)CC3)CC2=O)cc1 (stereo not drawn)	·	9%	·	?	0%	·
O=C1[C@@H]2[C@@H]3C[C@@H]([C@H]4ON=C(c5ccc(Cl)cc5)[C@@H]34)[C@@H]2C(=O)N1C1CCCCC1	7	10µM*	-6	25%	-5%	-46%
CCCNC(=O)C[C@H]1CC[C@@H]2[C@H](COC[C@@H](O)CN2C(=O)c2ccccn2)O1	·	·	·	·	3%	·
CC(=O)Nc1ccc(S(=O)(=O)NCCC(=O)N2CCN(C(c3ccccc3)c3ccccc3)CC2)cc1	·	10µM*	·	12µM*	-1%	-6%
CC(=O)Nc1ccc(-c2csc(Nc3ccc(Cl)cn3)n2)cc1	38*	2%	23	11%	-3%	-3%
OCCn1c(C(F)(F)F)nc2ccccc21	-4	4%	15	-10%	5%	-15%
COc1ccc2nc(Nc3nc(C)c(C(C)=O)s3)sc2c1	55*	2%	108*	?	?	1%
CC1Oc2cc3c(-c4c(O)cc(O)c5c(O)c6c(cc45)OC(C)C(C)C6=O)c(O)cc(O)c3c(O)c2C(=O)C1C (stereo not drawn)	7	0.52µM*	-3	0.37µM*	-15%	2%
SMILES	Cycloheximide cs	Pf growth 96h	Shiga inhibitor	Pf growth 48h	AMA1 RON2 block	SARS PLP yeast
COc1ccc(-c2nc(CS(=O)(=O)CC(=O)NCc3ccc(F)cc3)c(C)o2)cc1	-1	7%	-5	14%	-21%	6%
CCOc1ccc(C2N(c3ccc(F)cc3)C(=O)C3CCCN32)cc1 (stereo not drawn)	-2	4.1µM*	4	·	-7%	4%
COc1ccc(N(C(=O)CCl)C(C(=O)NCCc2ccccc2)c2cccs2)cc1Cl (stereo not drawn)	-6	4.7µM*	-22	9.3µM*	-4%	-54%
O=C(Nc1ccncc1)c1cccc(S(=O)(=O)N2CCCC2)c1	-1	2%	-6	10%	18%	3%
COc1ccc(-c2nc(-c3ccccn3)no2)cc1	-9	59%	-19	-81%	13%	-5%
O=C(NCc1ccncc1)c1cccc(F)c1	-2	0%	8	20%	-8%	0%
COc1cc(NC(=O)CCn2c(=O)[nH]c3ccsc3c2=O)cc(OC)c1	6	?	-10	?	1%	-15%
COc1ccc(CN2C(=O)c3ccccc3C2C(=O)NC2CCCCCC2)c(OC)c1 (stereo not drawn)	-3	?	-3	?	0%	2%
O=C(CSc1nnc(SCc2ccccc2)s1)N/N=C/c1ccc(C(=O)O)cc1	-2	24%	9	71%	0%	1%
CC(C)c1c(C(=O)N/N=C/c2cccc3ccccc23)nnn1-c1nonc1N	5	?	-5	-23%	6%	-1%
Cc1c(C(=O)Nc2cccc(F)c2)cnn1-c1ccccc1	39*	-11%	64*	262%	-3%	-11%
Cc1cccc2c1N(CCCOc1ccc(C(C)(C)C)cc1)C(=O)C2=O	-2	9.3µM*	-31	·	?	-11%
Cc1ccc(NC(=S)NC(NC(=O)c2ccccc2)C(Cl)(Cl)Cl)c(C)c1 (stereo not drawn)	1	?	12	10µM*	14%	-5%
S=c1[nH]nc(-c2cc(-c3ccccc3)n[nH]2)n1/N=C/c1ccccc1	1	-1%	-4	-12%	108%	-1%
CCCN(CCC)C(=O)Cn1c(=O)n(CCC(=O)NCCc2ccccc2)c(=O)c2ccccc21	-1	9.3µM*	-4	·	15%	1%
Cc1ccc(C(=O)NCc2ccco2)c(C)c1	17	12µM*	24	32%	-1%	-8%
CC(=O)O[C@H]1[C@H](O)[C@H](Oc2c(O)c(C)c3c4c2[C@@H](C)CC[C@@H]4[C@@H](C)C[C@H]3C=C(C)C)O[C@@H](C)[C@H]1O	·	·	·	·	-11%	-18%
